Here are results for seven molecules from PubChem BioAssay.

Active and inactive are the calls of the source. Unless noted, the rule behind the calls is not given here.

Assay [1] is described as follows: resazurin metabolic signal in HepG2 cells – cell-based, resazurin fluorescence, 24 h, PK04 Diversity Set, profiling panel (AID 1172). The conditions noted are these: HepG2 viability, higher = more signal. In general terms: The colour change of resazurin is a common sign of viable cells or microbes.
Assay [2] can be described thus: budding yeast growth changes without added modifier – OD600, strain BY4716, 24 h, basal condition, primary screen (AID 1173). The note with it: S. cerevisiae BY4716 growth, OD600, 24 h; higher = more signal, called active from +8 up or from −8 down.
Assay [3] in a line: viability profiling in MM1S myeloma cells – cell-based, resazurin fluorescence, basal, 24 h, PK04 Diversity Set, profiling panel (AID 1174). The note with it: higher = more signal, called active from +8 up or from −8 down.
For assay [4], the target named is Dihydroorotate dehydrogenase (quinone), mitochondrial (Plasmodium falciparum (isolate 3D7)) (UniProt Q08210). Put plainly: inhibition of P. falciparum DHODH – biochemical, C-terminal His tag, absorbance 600 nm, primary screen (AID 1175).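 Note: recombinant parasite enzyme with a five histidine tag at its C terminus.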 The note with it: PfDHODH enzyme, DCIP absorbance 600 nm; higher = more signal, called active from +8 up or from −8 down.
Assay [5] is described as follows: inhibition of PAO1 biofilm formation – strain PAO1, LB-PBS medium, absorbance 600 nm, primary screen (AID 1176). The note with it: P. aeruginosa PAO1 growth/biofilm, A600, 12 h; higher = more signal.
Assay [6] in a line: growth modulation of vineyard yeast isolate – strain RM11-1a, OD600, basal, 24 h, primary screen (AID 1177).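 Note: cultures grown under basal conditions with no added stressor.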 The note with it: S. cerevisiae RM11-1a growth, OD600, 24 h; higher = more signal, called active from +8 up or from −8 down.
A short description of assay [7]: growth of efflux-deficient E. coli DRC39 – strain DRC39, OD650, 24 h, E. coli filamentation inducers, primary screen (AID 1178).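 Note: growth measured as culture turbidity by optical density at 650 nm.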 The conditions noted are these: E. coli DRC39 acrAB, higher = more signal, called active from +8 up or from −8 down.
Assay [8] in a line: growth of efflux-deficient E. coli DRC39 – strain DRC39, OD650, 48 h, E. coli filamentation inducers, primary screen (AID 1179).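 Note: screen aims at cell division blockers that make cells filament.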 The conditions noted are these: E. coli DRC39 delta-acrAB growth, higher = more signal, called active from +8 up or from −8 down.
A short description of assay [9]: viability profiling in RPMI8226 myeloma cells – cell-based, resazurin fluorescence, basal, 24 h, PK04 Diversity Set, profiling panel (AID 1180).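 Note: RPMI8826 multiple myeloma cell line at 5000 cells per well.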 The note with it: higher = more signal.
Assay [10] concerns the target E3 ubiquitin-protein ligase XIAP (Homo sapiens) (UniProt P98170). Briefly: small molecules binding XIAP protein – biophysical, small-molecule microarray, fluorescence 635 nm, primary screen (AID 1181).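 Note: score merges 667 nm emission and signal to noise over triplicate slides.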 The note with it: higher = more signal.
Assay [11] has as its system XIP peptide (Xip251-270) binding. Briefly: XIP fragment 251-270 binding compounds – biochemical, small-molecule microarray, fluorescence 635/667 nm, 0.1 µg/mL protein, primary screen (AID 1182). The note with it: fluorescent protein binding, 635 nm, higher = more signal, called active from +8 up or from −8 down.
Another assay concerns XIP peptide (Xip251-270). Put plainly: compounds binding XIP fragment 251-270 – biochemical, small-molecule microarray, fluorescence 635/667 nm, 0.5 µg/mL protein, primary screen (AID 1183). The conditions noted are these: fluorescence 635 nm, higher = more signal.
Assay [12] can be described thus: blood-stage malaria parasite viability loss – strain 3D7, DAPI fluorescence, 100 nL, primary screen (AID 1184).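 Note: parasites grown inside human red blood cells in medium with human serum.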 The note with it: P. falciparum 3D7 growth, 3 d, higher = more signal.
For assay [13], the target named is Homeobox protein Hox-A13 (Mus musculus) (UniProt Q62424). Put plainly: disruptors of Hoxa13 oligonucleotide interaction – biochemical, fluorescence polarization, labeled oligonucleotide, primary screen (AID 1185). The note with it: Hoxa13:DNA binding, 15 min, higher = more signal, called active from +8 up or from −8 down. For orientation: Polarisation of emitted light reports the rotation of a fluorescent probe.

Assay [14] can be described thus: blockers of DNA damage checkpoint Chk1 activation – imaging, HeLa, hydroxyurea, phospho-Chk1 antibody, percent positive cells, primary screen (AID 1186). The conditions noted are these: hydroxyurea-induced phospho-Chk1 immunofluorescence imaging, higher = more signal.
Assay [15] is described as follows: blockers of DNA damage checkpoint Chk1 activation – imaging, HeLa, hydroxyurea, phospho-Chk1 nuclear intensity, primary screen (AID 1187). The note with it: hydroxyurea-induced phospho-Chk1 immunofluorescence imaging, higher = more signal.

Chain of E3 ubiquitin-protein ligase XIAP (Homo sapiens) (P98170 whole entry, looked up, the tested form may be a part): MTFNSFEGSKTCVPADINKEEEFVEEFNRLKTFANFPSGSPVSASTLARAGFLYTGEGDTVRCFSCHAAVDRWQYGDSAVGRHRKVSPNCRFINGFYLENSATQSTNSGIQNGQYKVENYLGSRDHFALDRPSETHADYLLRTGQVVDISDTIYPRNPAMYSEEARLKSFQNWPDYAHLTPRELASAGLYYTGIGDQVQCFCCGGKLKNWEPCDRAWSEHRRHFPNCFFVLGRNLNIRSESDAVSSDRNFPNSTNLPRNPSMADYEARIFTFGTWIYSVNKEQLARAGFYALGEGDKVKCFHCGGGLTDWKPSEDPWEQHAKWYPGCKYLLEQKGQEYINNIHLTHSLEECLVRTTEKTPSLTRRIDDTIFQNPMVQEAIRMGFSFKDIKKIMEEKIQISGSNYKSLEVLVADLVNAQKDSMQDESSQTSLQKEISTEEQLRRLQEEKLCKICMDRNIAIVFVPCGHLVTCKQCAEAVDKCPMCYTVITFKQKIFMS
Chain of Homeobox protein Hox-A13 (Mus musculus) (Q62424 whole entry, looked up): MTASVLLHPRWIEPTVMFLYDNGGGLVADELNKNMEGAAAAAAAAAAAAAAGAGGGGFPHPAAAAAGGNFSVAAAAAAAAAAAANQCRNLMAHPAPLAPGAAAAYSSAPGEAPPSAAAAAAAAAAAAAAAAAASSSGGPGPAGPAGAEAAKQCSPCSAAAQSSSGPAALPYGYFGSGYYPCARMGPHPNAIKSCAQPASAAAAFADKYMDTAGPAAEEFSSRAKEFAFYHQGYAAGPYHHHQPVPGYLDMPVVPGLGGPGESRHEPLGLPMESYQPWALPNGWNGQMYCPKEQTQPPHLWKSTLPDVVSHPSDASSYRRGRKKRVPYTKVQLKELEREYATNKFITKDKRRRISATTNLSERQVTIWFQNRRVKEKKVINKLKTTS
Chain of Dihydroorotate dehydrogenase (quinone), mitochondrial (Plasmodium falciparum (isolate 3D7)) (Q08210 whole entry, looked up): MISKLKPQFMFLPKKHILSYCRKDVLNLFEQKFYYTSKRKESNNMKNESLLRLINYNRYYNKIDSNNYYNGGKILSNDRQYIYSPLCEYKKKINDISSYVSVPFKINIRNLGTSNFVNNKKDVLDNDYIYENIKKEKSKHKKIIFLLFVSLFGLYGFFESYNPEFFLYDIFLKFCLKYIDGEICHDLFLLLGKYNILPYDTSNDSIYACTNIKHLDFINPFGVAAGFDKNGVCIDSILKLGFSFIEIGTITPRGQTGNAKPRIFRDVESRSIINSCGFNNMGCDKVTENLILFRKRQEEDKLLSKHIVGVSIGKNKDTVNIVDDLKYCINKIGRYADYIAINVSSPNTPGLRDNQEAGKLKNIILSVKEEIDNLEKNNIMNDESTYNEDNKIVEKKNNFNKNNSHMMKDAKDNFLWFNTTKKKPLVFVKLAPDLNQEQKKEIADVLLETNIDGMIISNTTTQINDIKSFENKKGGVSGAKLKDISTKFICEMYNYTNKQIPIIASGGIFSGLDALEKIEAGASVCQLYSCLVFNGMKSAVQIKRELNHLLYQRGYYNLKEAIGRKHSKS

`CCOC(=O)C[C@H]1[C@H](OC(=O)Cc2ccc3c(c2)OCO3)[C@@H](NC(=O)Cc2ccc(OC)cc2)c2cc(OCCCO)ccc2N1C(=O)Cc1ccc(OC)cc1`: the z-score was -0.354 in [1]; -0.605 (inactive) in assay [2]; 0.594 (inactive) in [3]; 0.501 (inactive) in [5]; -1.62 (inactive) in assay [6]; 1.44 (inactive) in assay [7]. The z-score in assay [8] was 1.94 (inactive); in [9] it was 1.02; in assay [12], -1.99; in assay [13], -1.76 (inactive); in [14], -1.33 (inactive); in assay [15], -1.19 (inactive). For the same molecule, the composite z-score in [4] was -1.72 (inactive); in assay [10], -0.207; in assay [11], -0.0299 (inactive); in the assay on XIP peptide (Xip251-270) it was 0.678.

Consider `CC(C)NC(=O)[C@@]1(c2ccc([N+](=O)[O-])cc2)CC(=O)N(CC23CC4CC(CC(C4)C2)C3)[C@@H]1c1ccc(CO)cc1`, for which the z-score in assay [1] is -1.21; in [2], -0.692 (inactive); in assay [3], -2.06 (inactive); in [5], 0.792 (inactive); in assay [6] it was 0.311 (inactive); in assay [7], -0.502 (inactive). Besides, the z-score is -0.655 (inactive) in assay [8]; -3.14 in assay [9]; -0.948 in assay [12]; -4.97 (inactive) in assay [13]; 0.103 (inactive) in assay [14]; 0.412 (inactive) in assay [15]. Besides, the composite z-score is -0.257 (inactive) in [4], -0.0295 in [10], 1.26 (inactive) in assay [11] and 0.918 in the assay with XIP peptide (Xip251-270).

With `C=CCOC(=O)[C@@H]1[C@H]2C(=O)O[C@H](c3ccccc3)[C@H](c3ccccc3)N2[C@H](c2ccc(OCCOC(=O)[C@H]3C[C@H]4C(=O)NCC(=O)N4[C@H]3c3cccc(OCCO)c3)cc2)[C@@]12C(=O)Nc1ccc(I)cc12`, the z-score in assay [1] was -0.155; in assay [2], 1.87 (inactive); in assay [3], -0.0681 (inactive); in assay [5] it was 3.08 (inactive); in assay [6], 1.08 (inactive); in [7], 0.0109 (inactive). Besides, the z-score in assay [8] was 0.312 (inactive); in [9], -1.09; in [12], -1.9; in assay [13] it was 0.337 (inactive); in assay [14] it was -0.856 (inactive); in [15], -1.2 (inactive). Moreover, the composite z-score is 0.131 (inactive) in assay [4], -0.117 in assay [10], 0.604 (inactive) in assay [11] and 0.794 with XIP peptide (Xip251-270).

`C=CCN1C(=O)[C@@]2(O[C@@H](CCn3cc([C@H](O)c4ccccc4)nn3)[C@H]([Si](C)(C)c3ccc(OC)cc3)[C@H]2C)c2cc(N3C(=O)c4cccc5cccc3c45)ccc21`: the z-score in assay [1] was -1.36; in [2] it was 0.318 (inactive); in [3] it was -2.17 (inactive); in [5] it was 0.72 (inactive); in assay [6], 1.72 (inactive); in assay [7], 0.0833 (inactive). Besides, the z-score in assay [8] was -0.0869 (inactive); in [9] it was -2.42; in [12] it was -0.816; in [13], -3.29 (inactive); in assay [14], -0.0586 (inactive); in [15] it was 0.311 (inactive). For the same molecule, the composite z-score is -0.0217 (inactive) in assay [4], 0.212 in assay [10], 0.185 (inactive) in [11] and 0.21 in the assay with XIP peptide (Xip251-270).

For `C=C(COC)C(=O)CC[C@H](OC(=O)c1cccnc1)c1ccc(OCCO)cc1`, the z-score is -0.974 in [1]; -3.4 (inactive) in assay [2]; -0.443 (inactive) in [3]; -0.0342 (inactive) in assay [5]; 1.29 (inactive) in assay [6]; -0.768 (inactive) in assay [7]. In addition, the z-score in assay [8] was -0.8 (inactive); in assay [9], -0.776; in assay [12], -0.711; in assay [13], -5.58 (inactive); in assay [14], 0.35 (inactive); in [15], 0.343 (inactive). In addition, the composite z-score in assay [4] is -2.45 (inactive); in assay [10], -0.0013; in [11] it was 1.08 (inactive); in the assay with XIP peptide (Xip251-270), 0.447.

In the case of `C=CCNC(=O)[C@H]1[C@@H]2C(=O)O[C@@H](c3ccccc3)[C@@H](c3ccccc3)N2[C@@H](c2ccccc2OCCO)[C@]12C(=O)N(C(=O)OCCOC)c1ccc(C#Cc3ccc(OC)cc3)cc12`, the z-score was -0.345 in [1]; 1.19 (inactive) in [2]; -0.637 (inactive) in [3]; 2.23 (inactive) in [5]; 3.16 (inactive) in assay [6]; -0.604 (inactive) in [7]. In addition, the z-score in assay [8] is 0.582 (inactive); in assay [9], -1.17; in assay [12], -2.16; in assay [13], -0.0717 (inactive); in assay [14] it was 0.0629 (inactive); in [15], 0.539 (inactive). Besides, the composite z-score in assay [4] was -0.306 (inactive); in assay [10], -0.113; in assay [11], 0.559 (inactive); in the assay with XIP peptide (Xip251-270), 0.807.

As for `COCCOC(=O)N1C(=O)[C@@]2(c3cc(C#CCCO)ccc31)[C@H](C(N)=O)[C@H]1C(=O)O[C@H](c3ccccc3)[C@H](c3ccccc3)N1[C@@H]2c1ccccc1OCCO`, the z-score in assay [1] was -0.231; in assay [2], 1.11 (inactive); in [3], -2.76 (inactive); in assay [5] it was 0.594 (inactive); in [6] it was 2.34 (inactive); in assay [7], 0.354 (inactive). The z-score was 0.449 (inactive) in assay [8]; -1.95 in [9]; -1.31 in [12]; -3.88 (inactive) in assay [13]; 0.0461 (inactive) in assay [14]; -0.303 (inactive) in assay [15]. Further, the composite z-score is 0.754 (inactive) in assay [4], -0.124 in [10], 1.47 (inactive) in assay [11] and 0.832 with XIP peptide (Xip251-270).
